# Reference: PubChem BioAssay (Tox21)
# Records with an inconclusive call do not appear. Where a call stands in place of a potency, no number is given. Active and inactive are the calls of the source. Calls come from the whole dose curve; as a rule, active = well fitted cell-killing curve with a large enough effect in the repeat runs; inconclusive = weak or mixed curves, or effect the other way; inactive = flat fitted curve, though single readings scatter.
# Test: qHTS RealTime-Glo MT Cell Viability Assay in HEK293 cells - 8 hour (AID 1224887); note: nearly all actives have a fitted effect of over 50% in size
# Conditions: RealTime-Glo luminescence; series mostly up to 76.8 µM
# In short: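 600 HEK293 cells per well, dispensed already mixed with RealTime-Glo MT reagents. Compound dosing came 5 h later. The same wells were read for luminescence at 0, 8, 16, 24, 32 and 40 h of exposure at 37 C.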
# Potency is the fitted concentration of half-maximal effect.
row,Structure (SMILES),Potency
1,CC1=C(/C=C/C(C)=C/C=C/C(C)=C/CO)C(C)(C)CCC1,inactive
2,COC(=O)c1ccccc1O,inactive
3,C[C@@H](O)[C@H]1C(=O)N2C(C(=O)O)=C(S[C@@H]3CN[C@H](C(=O)N(C)C)C3)[C@H](C)[C@H]12,inactive
4,CCc1ccc(O)cc1,inactive
5,COC(=O)c1ccc(C(=O)OC)cc1,inactive
6,OCC#CCO,inactive
7,CN(C)c1cccc(O)c1,inactive
8,COCC(=O)O,inactive
9,CC1=CC[C@H]2C[C@@H]1C2(C)C,inactive
10,CC(C)(C)C1CCC(O)CC1 (stereo unspecified),inactive
11,O=S(=O)(O)c1cc(S(=O)(=O)O)c2c(N=Nc3ccccc3)c(O)ccc2c1,inactive
12,CC#C[C@]1(O)CC[C@H]2[C@@H]3CCC4=CC(=O)CCC4=C3[C@@H](c3ccc(N(C)C)cc3)C[C@@]21C,43.6 µM (active)
13,S=c1nc[nH]c2nc[nH]c12,inactive
14,O=C(Cl)c1c(Cl)c(Cl)c(C(=O)Cl)c(Cl)c1Cl,inactive
15,Nc1nc2ncc(CNc3ccc(C(=O)N[C@@H](CCC(=O)O)C(=O)O)cc3)nc2c(=O)[nH]1,inactive
16,CC1Cc2ccccc2N1NC(=O)c1ccc(Cl)c(S(N)(=O)=O)c1 (stereo unspecified),inactive
17,C=C(C)C(=O)OCC(CC)(COC(=O)C(=C)C)COC(=O)C(=C)C,inactive
18,CCCCCCCCCCCCOCC1CO1 (stereo unspecified),inactive
19,CC(C)n1c(/C=C/[C@@H](O)C[C@@H](O)CC(=O)O)c(-c2ccc(F)cc2)c2ccccc21,inactive
20,NC(=O)NNc1ccccc1,inactive
21,O=C(c1cc(O)c(O)c(O)c1)c1ccc(O)c(O)c1O,inactive
